# Laboratory results taken from PubChem BioAssay AID1159580 (chemical genetic matrix, 2015).
# The campaign covered roughly 5,500 compounds. About 2,000 (36%) were called active. About 18% were inconclusive and are not listed. The list shows a part of the results. Unmarked numbers belong to inactive results. Rule as the data show it: active = normalized growth mostly below about 0.91 (no sharp cut-off); inconclusive = no clear call, values can overlap the other calls; inactive = mostly above about 0.92.
# Experiment: chemical genetic growth profiling, strain panel (AID 1159580);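 also: tested at 20 µM; growth read once vehicle control cultures reached saturation at 30 °C; 1 = growth at the plate median or of vehicle wells; lower values mean less growth of the strain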
# Settings: S. cerevisiae deletion strains, growth OD
smiles,measurement,setting,value
COc1cc(O)c(C(=O)/C=C/c2ccc(OC)c(O)c2)c(OC)c1,normalized growth,"locus YAL021C, strain ccr4, active compounds read low",0.994
same,normalized growth,"locus YAL026C, strain drs2, active compounds read low",0.906 (active)
same,normalized growth,"locus YAL030W, strain snc1, active compounds read low",0.961
same,normalized growth,"locus YBL061C, strain skt5, active compounds read low",0.939
same,normalized growth,"locus YBR009C, strain hhf1, active compounds read low",0.846 (active)
same,normalized growth,"locus YBR023C, strain chs3, active compounds read low",0.912 (active)
same,normalized growth,"locus YBR171W, strain sec66, active compounds read low",0.993
same,normalized growth,"locus YBR231C, strain swc5, active compounds read low",0.925
same,normalized growth,"locus YBR279W, strain paf1, active compounds read low",0.965
same,normalized growth,"locus YCL011C, strain gbp2, active compounds read low",0.91
same,normalized growth,"locus YCL016C, strain dcc1, active compounds read low",0.971
same,normalized growth,"locus YCL061C, strain MRC1, active compounds read low",0.954
same,normalized growth,"locus YCL069W, strain vba3, active compounds read low",0.946
same,normalized growth,"locus YCR088W, strain abp1, active compounds read low",0.995
same,normalized growth,"locus YDL005C, strain med2, active compounds read low",1.01
same,normalized growth,"locus YDL040C, strain nat1, active compounds read low",1.01
same,normalized growth,"locus YDR001C, strain nth1, active compounds read low",0.992
same,normalized growth,"locus YDR069C, strain doa4, active compounds read low",1.06
same,normalized growth,"locus YDR137W, strain rgp1, active compounds read low",0.912
same,normalized growth,"locus YDR159W, strain sac3, active compounds read low",0.929
same,normalized growth,"locus YDR195W, strain ref2",1.17 [resistant] (active)
same,normalized growth,"locus YDR297W, strain sur2, active compounds read low",1.01
same,normalized growth,"locus YDR334W, strain swr1, active compounds read low",0.983
same,normalized growth,"locus YDR335W, strain msn5, active compounds read low",0.935
same,normalized growth,"locus YDR392W, strain spt3, active compounds read low",0.413 (active)
same,normalized growth,"locus YEL003W, strain gim4, active compounds read low",0.927
same,normalized growth,"locus YEL037C, strain rad23, active compounds read low",0.988
same,normalized growth,"locus YEL061C, strain CIN8 (second series), active compounds read low",0.918
same,normalized growth,"locus YER015W, strain faa2, active compounds read low",0.956
same,normalized growth,"locus YER016W, strain bim1, active compounds read low",1.02
same,normalized growth,"locus YER111C, strain swi4, active compounds read low",0.98
same,normalized growth,"locus YER155C, strain BEM2 (second series), active compounds read low",0.765 (active)
same,normalized growth,"locus YFR010W, strain ubp6, active compounds read low",0.959
same,normalized growth,"locus YGL167C, strain pmr1, active compounds read low",1.02
same,normalized growth,"locus YGL173C, strain kem1, active compounds read low",0.939
same,normalized growth,"locus YGL227W, strain vid30, active compounds read low",0.96
same,normalized growth,"locus YGL240W, strain doc1, active compounds read low",0.946
same,normalized growth,"locus YGL253W, strain hxk2, active compounds read low",0.806 (active)
same,normalized growth,"locus YHR013C, strain ard1, active compounds read low",1.02
same,normalized growth,"locus YHR027C, strain rpn1, active compounds read low",0.987
same,normalized growth,"locus YHR030C, strain SLT2, active compounds read low",0.922
same,normalized growth,"locus YHR079C, strain IRE1, active compounds read low",0.943
same,normalized growth,"locus YHR142W, strain chs7, active compounds read low",0.712 (active)
same,normalized growth,"locus YJL092W, strain hpr5, active compounds read low",0.957
same,normalized growth,"locus YJL095W, strain BCK1 (second series), active compounds read low",0.86 (active)
same,normalized growth,"locus YJL095W, strain BCK1, active compounds read low",0.941
same,normalized growth,"locus YJL115W, strain asf1, active compounds read low",1
same,normalized growth,"locus YJL129C, strain trk1, active compounds read low",0.852 (active)
same,normalized growth,"locus YJL154C, strain vps35, active compounds read low",1.02
same,normalized growth,"locus YJL164C, strain tpk1, active compounds read low",0.842 (active)
same,normalized growth,"locus YJL166W, strain qcr8, active compounds read low",0.799 (active)
same,normalized growth,"locus YJL187C, strain SWE1, active compounds read low",0.914 (active)
same,normalized growth,"locus YJR066W, strain TOR1, active compounds read low",0.897
same,normalized growth,"locus YKL160W, strain elf1, active compounds read low",0.893 (active)
same,normalized growth,"locus YKR026C, strain gcn3, active compounds read low",0.992
same,normalized growth,"locus YKR091W, strain srl3, active compounds read low",1.01
same,normalized growth,"locus YLL001W, strain dnm1, active compounds read low",0.891 (active)
same,normalized growth,"locus YLL026W, active compounds read low",0.857 (active)
same,normalized growth,"locus YLL041C, strain sdh2, active compounds read low",1.01
same,normalized growth,"locus YLR027C, strain aat2, active compounds read low",0.841 (active)
same,normalized growth,"locus YLR113W, strain HOG1, active compounds read low",0.982
same,normalized growth,"locus YLR221C, strain rsa3, active compounds read low",0.79 (active)
same,normalized growth,"locus YLR258W, strain gsy2, active compounds read low",0.903 (active)
same,normalized growth,"locus YLR262C, strain YPT6 (second series), active compounds read low",0.752 (active)
same,normalized growth,"locus YLR320W, strain mms22, active compounds read low",0.793 (active)
same,normalized growth,"locus YLR342W, strain FKS1, active compounds read low",1
same,normalized growth,"locus YLR357W, strain rsc2, active compounds read low",0.933
same,normalized growth,"locus YLR370C, strain arc18, active compounds read low",0.944
same,normalized growth,"locus YLR384C, strain iki3, active compounds read low",1.03
same,normalized growth,"locus YML120C, strain ndi1, active compounds read low",0.828 (active)
same,normalized growth,"locus YMR058W, strain fet3, active compounds read low",0.847 (active)
same,normalized growth,"locus YMR125W, strain sto1, active compounds read low",0.9
same,normalized growth,"locus YMR129W, active compounds read low",0.992
same,normalized growth,"locus YMR205C, strain PFK2, active compounds read low",0.845 (active)
same,normalized growth,"locus YMR231W, strain pep5, active compounds read low",0.98
same,normalized growth,"locus YNL071W, strain lat1, active compounds read low",0.566 (active)
same,normalized growth,"locus YNL183C, strain NPR1, active compounds read low",0.958
same,normalized growth,"locus YNL209W, strain ssb2, active compounds read low",1.01
same,normalized growth,"locus YNL248C, strain rpa49, active compounds read low",0.909
same,normalized growth,"locus YNL322C, strain KRE1 (second series), active compounds read low",0.997
same,normalized growth,"locus YNR049C, strain mso1, active compounds read low",0.997
same,normalized growth,"locus YOR001W, strain rrp6, active compounds read low",0.905
same,normalized growth,"locus YOR070C, strain gyp1, active compounds read low",0.895 (active)
same,normalized growth,"locus YOR080W, strain dia2, active compounds read low",1.01
same,normalized growth,"locus YOR083W, strain WHI5, active compounds read low",0.859 (active)
same,normalized growth,"locus YOR106W, strain vam3, active compounds read low",0.822 (active)
same,normalized growth,"locus YOR231W, strain MKK1, active compounds read low",0.931
same,normalized growth,"locus YOR265W, strain rbl2, active compounds read low",0.988
same,normalized growth,"locus YOR270C, strain vph1, active compounds read low",0.833
same,normalized growth,"locus YOR290C, strain snf2, active compounds read low",0.751 (active)
same,normalized growth,"locus YPL051W, strain arl3, active compounds read low",0.856 (active)
same,normalized growth,"locus YPL078C, strain atp4, active compounds read low",0.796 (active)
same,normalized growth,"locus YPL106C, strain sse1, active compounds read low",0.929
same,normalized growth,"locus YPL240C, strain hsp82, active compounds read low",0.976
same,normalized growth,"locus YPL256C, strain CLN2, active compounds read low",0.942
